Laboratory results reported in the supplement of paper PMC4206467.

system: Perkinsus marinus PRA240; assay: ATP content (proliferation) relative to DMSO control; higher = more parasite growth (less inhibition); settings: 20 µM; 4 days
Procedure: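 Perkinsus marinus PRA240 trophozoites (2-5x10^6 cells/ml, 100 µl, 96-well) were exposed once to MMV Malaria Box compounds at 20 µM (0.1% DMSO) in triplicate. ATP content (ATPlite bioluminescence) was read at day 4 post-exposure and normalised to DMSO + cells control wells (100% activity). Compounds were identified by joining plate and well to the Malaria Box list.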

Point of comparison: `OCCNc1nc(Nc2ccc(Cl)c(Cl)c2)nc2ccccc12`, ATP content 28.8%. Against it:
- CCOc1ccccc1CN1CCc2nc3cc(C(C)(C)C)nn3c(O)c2C1 — higher, 51.7%
- CC1CCCCN1CCCNC(=O)c1ccc2c(c1)sc1nc(-c3ccc(F)cc3)cn12 (stereo not drawn) — higher, 133%
- Cc1cc(N2CCN(C3CCCC3)CC2)n2c(nc3ccccc32)c1C#N — higher, 161%
- CCN(CC)CCCNc1ccnc2cc3ccccc3cc12 — higher, 139%
- CCOc1ccc(N2C(N)=NC(N)=NC2(C)C)cc1 — higher, 114%
- N#Cc1nc(Cc2cccc3ccccc23)oc1N1CCN(C(c2ccccc2)c2ccccc2)CC1 — higher, 132%
- COc1cccc(C(=O)NC(c2ccc(C)cc2)c2cc(Cl)c3cccnc3c2O)c1 (stereo not drawn) — higher, 39.5%
- CC1CC(C)CN(C(=O)c2ccc(Cl)cc2Cl)C1 (stereo not drawn) — higher, 135%
- Oc1c2c(nc3cc(-c4ccccc4)nn13)CCCC2 — higher, 47.5%
- COc1ccc(Nc2cc(C)nc(NCc3ccccc3)n2)cc1 — higher, 93.8%
- O=C(CSc1ccc2nnc(-c3cccc(F)c3)n2n1)Nc1ccc2c(c1)OCO2 — higher, 102%
- CC1=C(CC(=O)c2cccc([N+](=O)[O-])c2)C(=O)c2ccccc2C1=O — higher, 136%
- COc1cccc(Cn2c(Oc3ccccc3)nc3c2c(=O)n(C)c(=O)n3C)c1 — higher, 106%
- CCCCNCC(O)(c1ccc(Cl)cc1)c1ccc(Cl)cc1 — higher, 103%
- CCc1ccc(CNCC(O)c2ccccc2)cc1 (stereo not drawn) — higher, 60.8%
- CC(O)(c1ccc(Cl)cc1)C(CN1CCCCC1)c1ccccc1 (stereo not drawn) — higher, 79.2%
- CCOC(=O)C1=C(C)N=c2sc(=Cc3cc(Cl)ccc3O)c(=O)n2C1c1ccc(OC)cc1 (stereo not drawn) — higher, 61.6%
